# The campaign covered roughly 410,000 compounds. About 18,000 (4.4%) were called active. About 7% were inconclusive and are not listed. Rule as the data show it: active = activity change below about -60%; inconclusive = no clear call, values can overlap the other calls; inactive = above about -39%. The entries come from a sample that favours actives as a whole.
# Test: qHTS Assay for inhibitors of the human cytomegalovirus (HCMV)
# Conditions: HFF cells, HCMV-luciferase reporter, 72 h; at 57.5 µM; hits give low values
# Text: NCGC Assay Overview: Infection with human cytomegalovirus (HCMV) continues to pose significant threats for pregnant women and immunocompromised hosts. HCMV causes serious morbidity and mortality in transplant recipients, and congenital HCMV is the leading infectious cause of mental retardation and deafness in children. In the 1990s, the annual costs associated with the disease burden of congenital CMV were estimated at around $2 billion. A HCMV vaccine is not available yet and HCMV therapies result in intolerable side effects and emergence of drug resistant viruses. […] Towards this goal we have developed and characterized a luciferase HCMV reporter that was initially used in 96 well plates and then optimized to 1536-well plates for utilization in screening of the MLSMR collection, the NGCG diversity collection and the NCGC Pharmaceutical Collection of approved and investigational drugs.
# NCGC Assay Protocol Summary:
# This is a cell-based assay for HCMV inhibition in HFFs cells. The screening used 2 compound doses and the HCMV-luciferase at MOI of 1 PFU/cell. Cells were treated and infected with HCMV. At 72 h post infection cell lysates were collected and luciferase activity was determined using the Glomax-Multi + Detection System (Promega, Madison, WI). Data were normalized to the controls for basal activity (buffer only) and known HCMV inhibitors Salinmoycin.
# 1536-well assay protocol for the assay:
# (1) Add 3 ul CMV/HFF cell culture. 1000 cells/well in DMEM nirmal media.
# (2) Incubate 16 hr at 37C.
# (3) Add 23 nl control compound, 10uM of Salinomycin.
# (4) Add 23 nl compounds in DMSO solution.
# (5) Add 3 ul CMV suspension. Final 1 puf/ul, Virus stock 2000pfu/ul
# (6) Incubate 72 hrs at 37C.
# (7) Add 4 ul OneGlo Luc Reagent.
# (8) Incubate 5 min at room temperature.
# % is scaled to controls: 0 for no effect and ±100 for the full control effect.
row,Structure (SMILES),"activity change, negative = inhibition"
1,CC(CC(=O)Nc1ccccc1)n1ccnc1 (configuration not stated),39% (inactive)
2,Cc1cccc(CS(=O)(=O)c2ncc(Cl)c(C(=O)Nc3ccc(F)cc3)n2)c1,-110% (active)
3,Cc1cc2nc(NC(=O)c3ccc(S(=O)(=O)N4CCOCC4)cc3)sc2cc1C,3.59% (inactive)
4,CCC(Oc1ccccc1C)C(=O)Nc1ccc(S(=O)(=O)Nc2cc(C)on2)cc1 (configuration not stated),4.11% (inactive)
5,CN(CCNC(=O)c1cc2c(-c3ccccc3F)nn(C)c2s1)C1CCCCC1,-6.98% (inactive)
6,Cc1ccc2cc(CCNC(=O)c3ccc4c(c3)OCO4)c(=O)[nH]c2c1,-60.5% (active)
7,O=C(N/N=C/c1ccc(Cl)c(Cl)c1)c1ccc2nc[nH]c2c1,-65.6% (active)
8,COCC1CCCCN1C(=O)c1cc(COc2ccc(C)c(C)c2)on1 (configuration not stated),50.2% (inactive)
9,COc1ccccc1OCCNc1cc(N2CCOCC2)ccc1[N+](=O)[O-],63.8% (inactive)
10,CCCC1=Nc2cc(C(=O)NCc3ccco3)ccc2Sc2ccccc21,-69.1% (active)
11,COc1cc(C(=O)Nc2ccc(-n3c(C)nc4ccccc4c3=O)cc2)cc(OC)c1OC,-1.41% (inactive)
12,O=C(Cn1c(=O)n(Cc2cccs2)c(=O)c2cccnc21)Nc1ccc(F)cc1,-5.11% (inactive)
13,O=C(CNS(=O)(=O)c1cccs1)N1CCN(c2ccccc2Cl)CC1,68.5% (inactive)
14,COc1ccc(OC)c2sc(N3CCN(C(=O)C4COc5ccccc5O4)CC3)nc12 (configuration not stated),-1.41% (inactive)
15,Cn1c(=O)c2sccc2n2c(CCC(=O)NCc3ccccc3Cl)nnc12,9.44% (inactive)
16,N=c1ccccn1Cc1ccccc1,-18.5% (inactive)
17,O=C(N/N=C/c1cccc2cccnc12)[C@H]1C[C@@H]1c1ccccc1,20.4% (inactive)
18,COc1ccc(OC)c(-c2nc(C(N)=O)c3c(n2)n(-c2ccc4c(c2)OCO4)c(=O)n3C)c1,3.83% (inactive)
19,O=C(Oc1ccc(-c2nnco2)cc1)c1ccc(F)c(S(=O)(=O)N2CCOCC2)c1,34.8% (inactive)
20,COC(=O)[C@@H]1[C@@H](CO)[C@@H]2Cn3c(ccc(Br)c3=O)[C@H]1N2C(=O)c1cnccn1,13.3% (inactive)
21,O=C(c1cccc(F)c1)N1CCN(c2ccc([N+](=O)[O-])c(N3CCCCC3)c2)CC1,-60.2% (active)

row,Structure (SMILES),"activity change, negative = inhibition"
1,COc1ccc(Cc2n[nH]c(=S)n2NC(=O)Nc2ccc(C)cc2)cc1,4.71% (inactive)
2,CC(=O)N1CCC(N(C(=O)Nc2ccc(Cl)cc2)C(C)C)CC1,-34.8% (inactive)
3,O=C(NNC(=S)NC(=O)c1cn(-c2ccccc2)nc1-c1ccccc1)c1ccncc1,21.1% (inactive)
4,COc1ccc(C(=O)COC(=O)C(O)c2ccccc2)c(OC)c1 (configuration not stated),-26% (inactive)
5,c1ccc2cc(CCCc3cc4ccccc4cn3)ncc2c1,-18.2% (inactive)
6,CC(C)[C@@H](C(=O)OCC(=O)c1ccc2c(c1)NC(=O)CO2)N1C(=O)c2ccccc2C1=O,43.1% (inactive)
7,COc1cc(C2C(C(=O)Nc3ccc(F)cc3)=C(C)Nc3nc(CCCO)nn32)cc(OC)c1OC (configuration not stated),8.48% (inactive)
8,N#Cc1ccc(C(=O)Nc2nc(-c3cccs3)c(C(=O)C(F)(F)F)s2)cc1,-96.5% (active)
9,CCCCCn1c(CCCNC(=O)c2ccccc2OC)nc2ccccc21,-34.7% (inactive)
10,Cc1cccc(N2CCN(C(=O)Cn3ncc4c5ccccc5n(C)c4c3=O)CC2C)c1 (configuration not stated),17.6% (inactive)
11,O=C(Nc1cccc(S(=O)(=O)N2CCCCC2)c1)c1ccc2c(c1)OCO2,-69% (active)
12,COc1ccc(Cn2c(-c3ccc(Cl)cc3)c[n+]3ccccc23)cc1,-95.3% (active)
13,CCOc1cc(/C=C(\C#N)C(=O)Nc2ccccc2C)ccc1OCc1cc(=O)n2nc(CC)sc2n1,-5.21% (inactive)
14,CCNC(=O)C1(C)CCCN1C(=O)c1ccc(N(C)C)cc1 (configuration not stated),-8.81% (inactive)
15,CCN(C(=O)CN1CCN(Cc2ccccc2)CC1)c1c(N)n(Cc2ccccc2)c(=O)[nH]c1=O,3.73% (inactive)
16,O=C(c1n[nH]c2c1CCC2)N1CCCC(Nc2cccc(F)c2)C1 (configuration not stated),9.79% (inactive)
17,N#Cc1nc(/C=C/c2ccc(F)cc2)oc1NC1CCCCC1,-16.7% (inactive)
18,O=C(CCN1CCCO1)N1CCCC(N2CCN(c3cccc(C(F)(F)F)c3)CC2)C1 (configuration not stated),69.3% (inactive)
19,O=C(CSc1ncnc2sccc12)NC1CCS(=O)(=O)C1 (configuration not stated),-22.5% (inactive)
20,Cc1ccc2onc(CC(=O)N3CCN(c4ccc(Cl)cc4)CC3)c2c1,-15.9% (inactive)
21,COc1ccc(-c2cc(-c3ccc(F)cc3)nc3c2COc2ccccc2-3)cc1,-6.64% (inactive)
